ChEMBL document CHEMBL3988442, “University of Dundee, Small-Polar-MMV Screening Library” (2021)
For some of these results: Results with a measured potency or affinity are listed apart.

Experiments:
Design in all cases: scale not given: direction of the effect not stated beside the values
[1] = target: Protein translocase subunit SecA (Escherichia coli (strain K12)) (UniProt P10408); assay: Assay to Identify E. coli SecA ATPase Inhibitors; assay type: functional; conditions: 30 µM
[2] = target: T1, Ubiquitin-activating enzyme e1, putative (Leishmania donovani (strain BPK282A1)) (UniProt E9BSI1); assay: Leishmania donovani Ubiquitin Activating Enzyme (LdE1); assay type: functional; conditions: 30 µM
T1 sequence (whole entry): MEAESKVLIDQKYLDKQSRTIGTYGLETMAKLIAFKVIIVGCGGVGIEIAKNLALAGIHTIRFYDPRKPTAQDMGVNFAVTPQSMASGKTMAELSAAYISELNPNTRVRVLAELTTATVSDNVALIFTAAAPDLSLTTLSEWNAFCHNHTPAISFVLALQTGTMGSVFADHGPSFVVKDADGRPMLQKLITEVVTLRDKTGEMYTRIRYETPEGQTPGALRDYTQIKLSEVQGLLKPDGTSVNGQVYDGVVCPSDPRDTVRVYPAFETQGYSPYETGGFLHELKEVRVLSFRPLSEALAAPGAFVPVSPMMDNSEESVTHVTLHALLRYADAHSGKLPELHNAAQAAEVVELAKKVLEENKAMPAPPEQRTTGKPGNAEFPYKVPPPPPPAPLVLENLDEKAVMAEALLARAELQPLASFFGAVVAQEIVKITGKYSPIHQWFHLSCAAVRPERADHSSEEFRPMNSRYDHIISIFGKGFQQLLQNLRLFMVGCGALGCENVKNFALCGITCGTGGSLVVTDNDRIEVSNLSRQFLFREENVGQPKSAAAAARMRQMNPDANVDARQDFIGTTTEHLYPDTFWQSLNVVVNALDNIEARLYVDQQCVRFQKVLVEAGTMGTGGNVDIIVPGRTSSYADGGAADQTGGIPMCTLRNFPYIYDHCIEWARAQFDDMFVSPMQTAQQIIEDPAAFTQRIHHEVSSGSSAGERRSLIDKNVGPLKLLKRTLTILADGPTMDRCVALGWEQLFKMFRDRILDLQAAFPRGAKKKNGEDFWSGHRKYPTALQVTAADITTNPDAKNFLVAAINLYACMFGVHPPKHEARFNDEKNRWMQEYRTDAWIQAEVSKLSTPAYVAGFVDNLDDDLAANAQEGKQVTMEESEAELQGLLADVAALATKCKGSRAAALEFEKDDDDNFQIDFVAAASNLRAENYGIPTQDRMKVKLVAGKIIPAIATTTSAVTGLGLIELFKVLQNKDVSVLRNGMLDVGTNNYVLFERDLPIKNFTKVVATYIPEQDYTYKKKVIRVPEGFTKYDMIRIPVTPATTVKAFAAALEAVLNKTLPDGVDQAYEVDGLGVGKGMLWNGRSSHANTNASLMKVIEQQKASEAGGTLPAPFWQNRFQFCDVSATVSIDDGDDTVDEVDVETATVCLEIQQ

[3] = target: AMP-activated protein kinase, AMPK (Homo sapiens) (UniProt P54646+O43741+P54619+Q9UGJ0+Q9Y478+Q13131+Q9UGI9); assay: AMP-dependent Kinase enzyme assay. An in vitro enzyme assay that detects ADP turnover that is directly proportional to AMPK activity. This uses naive AMPK that is activated during the assay with MK-8722; assay type: functional; conditions: 30 µM
[4] = target: Sialic acid-binding Ig-like lectin 9 (Homo sapiens) (UniProt Q9Y336); assay: Hs-Siglec9 ALPHAscreen SOP 20170721; conditions: 10 µM
Sequence of Sialic acid-binding Ig-like lectin 9 (Homo sapiens) (Q9Y336 whole entry): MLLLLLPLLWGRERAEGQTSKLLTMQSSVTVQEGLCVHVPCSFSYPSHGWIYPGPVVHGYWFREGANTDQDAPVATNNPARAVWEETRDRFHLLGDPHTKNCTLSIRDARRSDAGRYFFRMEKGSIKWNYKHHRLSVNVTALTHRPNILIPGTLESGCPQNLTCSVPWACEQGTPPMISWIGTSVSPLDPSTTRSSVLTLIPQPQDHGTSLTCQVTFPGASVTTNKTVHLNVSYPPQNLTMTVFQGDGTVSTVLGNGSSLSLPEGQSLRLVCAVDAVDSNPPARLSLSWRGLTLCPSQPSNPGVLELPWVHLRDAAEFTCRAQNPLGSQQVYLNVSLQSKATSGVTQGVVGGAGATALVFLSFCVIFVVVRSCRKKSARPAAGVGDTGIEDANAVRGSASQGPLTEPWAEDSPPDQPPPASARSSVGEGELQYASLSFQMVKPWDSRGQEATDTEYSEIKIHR

Trypanosoma cruzi = assay: Trypanosoma cruzi phosphomannomutase and mannose-1-phosphate guanylyltransferase assay; assay type: functional; conditions: 10 µM
[5] = target: T2, Arginase-2, mitochondrial (Homo sapiens) (UniProt P78540); assay: in vitro enzyme assay to detect the production of urea directly proportional to the activity of Arginase II; assay type: functional; conditions: 33.3 µM; further: in the data most compounds retested in dose-response had high values
T2 sequence (whole entry): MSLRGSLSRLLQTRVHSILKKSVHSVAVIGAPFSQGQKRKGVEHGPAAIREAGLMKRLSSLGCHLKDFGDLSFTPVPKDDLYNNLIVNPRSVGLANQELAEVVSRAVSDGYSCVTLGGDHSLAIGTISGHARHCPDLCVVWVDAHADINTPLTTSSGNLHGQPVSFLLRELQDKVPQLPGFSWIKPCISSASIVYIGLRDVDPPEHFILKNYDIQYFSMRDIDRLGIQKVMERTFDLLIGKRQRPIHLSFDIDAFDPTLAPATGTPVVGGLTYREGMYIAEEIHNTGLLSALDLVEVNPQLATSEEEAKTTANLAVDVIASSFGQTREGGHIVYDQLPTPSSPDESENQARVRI

[6] = target: T3, Proteasome subunit beta (Trypanosoma cruzi) (UniProt O96673); assay: Trypanosoma cruzi proteasome chymotrypsin-like activity (TcProtChymo) assay.; further: in the data most compounds retested in dose-response had high values; assay type: functional; conditions: 9.37 µM
T3 sequence (whole entry): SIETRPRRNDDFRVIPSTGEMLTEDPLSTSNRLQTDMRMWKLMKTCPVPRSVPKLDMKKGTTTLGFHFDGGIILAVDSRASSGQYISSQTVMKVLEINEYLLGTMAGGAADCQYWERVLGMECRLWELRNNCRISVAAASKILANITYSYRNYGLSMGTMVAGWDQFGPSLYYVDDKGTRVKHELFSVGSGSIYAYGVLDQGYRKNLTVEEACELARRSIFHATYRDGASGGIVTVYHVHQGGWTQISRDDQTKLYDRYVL

Homo sapiens = organism: Homo sapiens; assay: To identify inhibition of the IFN signalling (Jak-Stat) pathway via expression of an eGFP reporter gene under the control of an IFN-stimulated response element (ISRE) containing MxA promoter.; assay type: functional; conditions: 30 µM
[7] = target: T4, Tyrosyl-tRNA synthetase, putative (Trypanosoma cruzi (strain CL Brener)) (UniProt Q4DSP6); assay: Trypanosoma cruzi tyrosyl tRNA synthetase (TcYRS) _High Tyrosine SOP; assay type: functional; conditions: 30 µM; further: in the data most compounds retested in dose-response had high values
T4 sequence (whole entry): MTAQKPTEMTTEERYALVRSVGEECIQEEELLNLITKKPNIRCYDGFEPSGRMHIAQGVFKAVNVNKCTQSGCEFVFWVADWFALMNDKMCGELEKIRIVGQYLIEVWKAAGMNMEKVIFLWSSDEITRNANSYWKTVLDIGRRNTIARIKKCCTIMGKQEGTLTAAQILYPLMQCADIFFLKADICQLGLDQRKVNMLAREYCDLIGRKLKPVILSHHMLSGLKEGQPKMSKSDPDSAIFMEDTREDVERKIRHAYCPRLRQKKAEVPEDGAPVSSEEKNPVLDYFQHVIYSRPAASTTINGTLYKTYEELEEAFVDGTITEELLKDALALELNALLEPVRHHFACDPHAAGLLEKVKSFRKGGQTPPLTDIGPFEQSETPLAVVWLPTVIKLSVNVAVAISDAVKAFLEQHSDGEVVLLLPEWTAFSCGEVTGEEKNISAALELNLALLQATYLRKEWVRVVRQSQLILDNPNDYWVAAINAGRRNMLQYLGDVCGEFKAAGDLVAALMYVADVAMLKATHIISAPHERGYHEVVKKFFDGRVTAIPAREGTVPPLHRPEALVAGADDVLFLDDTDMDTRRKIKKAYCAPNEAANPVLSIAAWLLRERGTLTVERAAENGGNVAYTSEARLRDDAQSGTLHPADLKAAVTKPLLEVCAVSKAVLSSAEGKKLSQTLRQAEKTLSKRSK

[8] = target: T4, Tyrosyl-tRNA synthetase, putative (Trypanosoma cruzi (strain CL Brener)); assay: Trypanosoma cruzi tyrosyl tRNA synthetase (TcYRS) SOP; assay type: functional; conditions: 30 µM
[9] = target: Chromo domain-containing protein 1 (Saccharomyces cerevisiae (strain ATCC 204508 / S288c) (Baker's yeast)) (UniProt P32657); assay: ScCHD-1 Enzyme Inhibition Assay; assay type: functional; conditions: 30 µM; further: in the data most compounds retested in dose-response had high values
Sequence of Chromo domain-containing protein 1 (Saccharomyces cerevisiae (strain ATCC 204508 / S288c) (Baker's yeast)) (P32657 whole entry, the tested form may be a part): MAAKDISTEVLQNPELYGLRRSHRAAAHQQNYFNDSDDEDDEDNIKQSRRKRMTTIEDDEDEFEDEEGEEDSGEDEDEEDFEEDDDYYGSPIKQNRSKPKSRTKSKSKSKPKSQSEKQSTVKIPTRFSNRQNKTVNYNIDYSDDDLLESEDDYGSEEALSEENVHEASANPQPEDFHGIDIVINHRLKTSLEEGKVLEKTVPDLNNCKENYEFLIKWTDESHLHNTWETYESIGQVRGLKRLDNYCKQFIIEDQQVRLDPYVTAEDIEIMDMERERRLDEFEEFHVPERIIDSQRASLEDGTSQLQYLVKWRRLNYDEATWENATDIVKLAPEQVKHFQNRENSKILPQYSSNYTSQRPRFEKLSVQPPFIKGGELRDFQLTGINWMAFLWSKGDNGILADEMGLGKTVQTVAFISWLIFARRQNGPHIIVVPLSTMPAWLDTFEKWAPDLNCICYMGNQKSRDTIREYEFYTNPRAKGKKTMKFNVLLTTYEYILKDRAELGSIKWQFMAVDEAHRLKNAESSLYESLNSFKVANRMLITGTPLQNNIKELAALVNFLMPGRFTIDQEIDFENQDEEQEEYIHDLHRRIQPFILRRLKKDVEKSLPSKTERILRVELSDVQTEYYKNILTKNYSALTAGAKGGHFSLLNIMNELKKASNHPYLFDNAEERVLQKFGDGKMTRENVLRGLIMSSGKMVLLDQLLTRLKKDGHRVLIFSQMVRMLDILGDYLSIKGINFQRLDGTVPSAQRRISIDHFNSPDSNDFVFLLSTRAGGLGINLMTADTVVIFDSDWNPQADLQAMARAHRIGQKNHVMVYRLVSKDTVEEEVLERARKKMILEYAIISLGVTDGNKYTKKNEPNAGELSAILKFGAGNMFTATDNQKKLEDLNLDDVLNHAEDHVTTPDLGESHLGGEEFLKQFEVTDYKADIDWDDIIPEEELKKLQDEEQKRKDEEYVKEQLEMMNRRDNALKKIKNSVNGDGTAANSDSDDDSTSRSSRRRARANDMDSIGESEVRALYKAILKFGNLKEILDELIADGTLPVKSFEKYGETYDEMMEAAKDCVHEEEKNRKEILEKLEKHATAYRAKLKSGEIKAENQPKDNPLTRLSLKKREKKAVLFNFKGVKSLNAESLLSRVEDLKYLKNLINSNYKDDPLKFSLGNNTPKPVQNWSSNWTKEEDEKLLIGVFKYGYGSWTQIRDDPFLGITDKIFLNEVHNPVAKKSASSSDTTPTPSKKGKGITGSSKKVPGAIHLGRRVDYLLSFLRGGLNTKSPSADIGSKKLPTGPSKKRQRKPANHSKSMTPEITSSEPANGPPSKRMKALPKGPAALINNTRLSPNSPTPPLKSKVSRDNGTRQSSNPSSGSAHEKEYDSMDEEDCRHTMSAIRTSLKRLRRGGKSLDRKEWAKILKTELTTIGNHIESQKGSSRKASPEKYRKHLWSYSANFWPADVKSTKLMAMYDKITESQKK

Sequence of Protein translocase subunit SecA (Escherichia coli (strain K12)) (P10408 whole entry): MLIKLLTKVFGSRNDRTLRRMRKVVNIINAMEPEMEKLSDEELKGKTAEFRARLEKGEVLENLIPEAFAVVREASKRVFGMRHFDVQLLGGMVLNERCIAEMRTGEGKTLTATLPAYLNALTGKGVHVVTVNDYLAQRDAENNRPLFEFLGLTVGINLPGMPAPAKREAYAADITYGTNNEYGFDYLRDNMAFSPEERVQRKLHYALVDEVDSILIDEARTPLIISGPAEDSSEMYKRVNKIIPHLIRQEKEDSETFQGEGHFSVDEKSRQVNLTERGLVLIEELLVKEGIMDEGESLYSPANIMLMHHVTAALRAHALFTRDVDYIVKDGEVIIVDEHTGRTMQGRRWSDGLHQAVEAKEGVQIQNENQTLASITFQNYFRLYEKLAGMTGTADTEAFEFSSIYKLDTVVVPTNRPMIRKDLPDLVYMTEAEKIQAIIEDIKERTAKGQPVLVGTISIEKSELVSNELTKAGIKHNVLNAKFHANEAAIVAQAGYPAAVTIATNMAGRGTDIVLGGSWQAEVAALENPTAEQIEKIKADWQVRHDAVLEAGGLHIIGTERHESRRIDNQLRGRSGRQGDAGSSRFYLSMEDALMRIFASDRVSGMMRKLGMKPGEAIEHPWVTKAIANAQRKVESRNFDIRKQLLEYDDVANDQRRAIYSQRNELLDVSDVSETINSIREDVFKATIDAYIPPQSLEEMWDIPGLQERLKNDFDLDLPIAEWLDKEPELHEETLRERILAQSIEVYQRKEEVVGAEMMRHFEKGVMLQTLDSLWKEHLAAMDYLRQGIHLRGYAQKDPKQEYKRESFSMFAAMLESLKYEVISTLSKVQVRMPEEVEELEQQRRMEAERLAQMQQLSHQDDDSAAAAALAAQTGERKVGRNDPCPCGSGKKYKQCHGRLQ

Row | Compound | Percent Effect [1] [%] | Percent Effect [2] [%] | Percent Effect [3] [%] | Percent Effect [4] [%] | Percent Effect (Trypanosoma cruzi) [%] | Percent Effect [5] [%] | Percent Effect [6] [%] | Percent Effect (Homo sapiens) [%] | Percent Effect [7] [%] | Percent Effect [8] [%] | Percent Effect [9] [%]
1 | CN1CCCC(c2cccc(Cc3ccccc3Cl)n2)C1 (stereo unspecified) | -3.49 | -4.05 | 7.5 | 3.2 | 1.38 | -3.48 | 1.72 | 5.26 | 2.15 | 1.3 | -7.93
2 | CNc1cc(C)nc(C2CN(Cc3cc[nH]n3)CCO2)c1 (stereo unspecified) | -2.72 | 1.35 | 11.4 | -2.27 | -7.51 | -6.26 | -0.156 | -17.5 | 0 | 3.9 | -10.1
3 | CNS(=O)(=O)c1ccc(C(=O)NC2CCOc3ccccc32)o1 (stereo unspecified) | -5.29 | 18.4 | 0.291 | 1.37 | 0.682 | -3.55 | 11.8 | 17.5 | 2.13 | 18.2 | -7.69
4 | c1ccc(-c2nc(CN3CCCC(Cn4cncn4)C3)no2)cc1 (stereo unspecified) | -5.26 | -3.8 | 7.69 | -3.34 | -3.59 | 5.38 | 4.8 | 0.0835 | 2.08 | 7.59 | -9.44
5 | CN(Cc1cnn(C)c1)C(=O)NC1CCN(Cc2ccccn2)CC1 | -4.71 | 15.6 | 2.19 | -0.77 | -8.99 | 0.356 | 4.22 | 15.9 | 3.88 | 7.32 | -3.83
6 | Cc1nc(CN2C[C@@H]3CN(C(=O)c4ccnnc4)C[C@@H]3C2=O)cs1 | -4.78 | 5.41 | 6.23 | 4.54 | -0.684 | 2.23 | 11.6 | -22.8 | 3.24 | 7.69 | 4.63
7 | COc1cc(CN2CCN(c3cccc(OC)c3)C(=O)C2)cc(OC)c1 | -1.99 | 1.39 | -1.82 | -5.46 | -5.34 | -4.42 | 10.9 | -15.2 | 2.1 | 2.56 | -2.05
8 | CC(=O)N1CCCN(C(=O)c2csc(-c3ccc(C)cc3C)n2)CC1 | -4.67 | 18.9 | -3.68 | 14.8 | 7.15 | -7.58 | 5.39 | 30 | 5.94 | 23.2 | -6.02
9 | Nc1nc2c(c(=O)[nH]1)CCN(C(=O)c1cccc3nccnc13)C2 | -2.43 | 10.4 | -11.5 | 9.88 | 2.46 | -12.4 | 20.6 | -5.63 | 4.3 | 8.64 | -0.6
10 | CCn1c(N)nc2cc(C(=O)NCCc3ccccc3C)cnc21 | -2.81 | 13.7 | 9.51 | 3.5 | 5.09 | 15 | 22.7 | 20.2 | 5.38 | 17.5 | -12.1
11 | O=C1C[C@H]2[C@@H](CCN2C(=O)c2ccccc2)N1CCN1CCOCC1 | -2.13 | -2.74 | 0.783 | 2.27 | 0.794 | -2 | 2.48 | 0.931 | 2.08 | -1.24 | -3.6
